Values joined by “and” are separate entries in the source; they are usually repeats but may differ in a detail not shown here. Identical values can stand only once. Results filed as inconclusive are left out. Where a structure was tested more than once in an assay, its records may differ in their call. Active and inactive are the calls of the source. Unless noted, calls come from the whole dose curve; as a rule, active = well fitted curve in either direction with a large enough effect (not every such curve was filed as active); inconclusive = small, poorly fitted or top-dose-only effect, or another doubt; inactive = flat fitted curve, though single readings scatter.
Columns and labels:
[1] = AP1 Signaling Pathway (AID 357); conditions: ME-180 AP-1-bla reporter, EGF-induced, beta-lactamase ratio, 5 h;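 note: ME-180 reporter cells stimulated with EGF at its EC50 level; % is set by controls: 0 for no effect and ±100 for the full control effect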
Procedure, shortened: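 AP-1-bla ME-180 cells, Opti-MEM + 0.5% dialyzed FBS, plated overnight 37 °C. Cpd titration + EC50 EGF, 5 h 37 °C. CCF4 2.5 h RT; ex 405, em 460/530 ratio → %activity, AC50.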

[2] = molecular target: Cytochrome P450 1A2 (Homo sapiens) (UniProt P05177); experiment: p450-cyp1a2 (AID 410; calls by dose curve; note: potency is the fitted concentration of half-maximal effect;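 for activity change, negative = inhibition: -100% = full effect of reference inhibitor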); conditions: recombinant CYP1A2, luciferin-ME demethylation, luminescence; series mostly up to 57 µM
Procedure, shortened: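 Inhibition was calculated relative to 57 uM furafylline (full inhibition). The reaction used human CYP1A2 at 20nM with Luciferin-ME at its Km, 100uM, driven by an NADPH-regenerating system for 60 min at room temperature.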

[3] = Stat Signaling Pathway (AID 446); conditions: ME-180 (cervical carcinoma) SIE beta-lactamase reporter, IL-6 stimulated, 5 h;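 note: ME-180 cervical cancer cells given 40 pM IL-6 alongside compound; SIE-controlled beta-lactamase reporter measured as 460/530 nm FRET emission ratio; % is set by controls: 0 for no effect and ±100 for the full control effect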
Procedure, shortened: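 IL-6/STAT signaling read in ME-180 cells via an SIE beta-lactamase reporter. Stimulus was 40 pM IL-6 (its AC50) for 5 hrs, so both activation and inhibition register.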

[4] = molecular target: Glucocorticoid receptor (Homo sapiens) (UniProt P04150); experiment: GR-GFP Redistribution (AID 450;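 active = compounds whose dose series gives a full or clear partial fitted curve of increased nuclear translocation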; note: potency is the fitted concentration of half-maximal effect); conditions: U2OS GR-GFP nuclear translocation, laser cytometry, 2 h
[5] = molecular target: Glucocorticoid receptor (Homo sapiens) (UniProt P04150); experiment: GR-EFC Redistribution (AID 451; calls by dose curve; note: potency is the fitted concentration of half-maximal effect); conditions: CHO-K1 GR-EFC translocation, beta-gal luminescence, 2 h
Procedure, shortened: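 Translocation of GR-ED fusion to nuclear EA restores b-gal, read by luminescence after 1 h room-temperature detection. Engineered CHO-K1 biosensor cells, 1,000/well, exposed 2 h at 37 C to titrations up to 46 uM final.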

[6] = molecular target: Mitogen-activated protein kinase 10 (Mus musculus) (UniProt Q61831); experiment: JNK3 AlphaScreen Assay (AID 530); conditions: JNK3 lysate, c-Jun phosphorylation; series mostly up to 57.1 µM;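 note: kinase came from lysate of stimulated human HepG2 cells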; note: potency is the fitted concentration of half-maximal effect;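 for activity change, negative = inhibition: signal reports phosphorylation of biotinylated GST-cJun 1-79 at Ser73 with 10 µM ATP; % is set by controls: 0 for no effect and ±100 for the full control effect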
Procedure, shortened: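 Room-temperature AlphaScreen kinase assay; pre-activated HepG2 lysate as JNK3 source, biotin-GST-cJun(1-79) substrate, 10 uM ATP, compound 15 min preincubation.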

[7] = molecular target: 3',5'-cyclic-AMP phosphodiesterase 4B (Homo sapiens) (UniProt Q07343); experiment: qHTS Assay for Inhibitors of PDE-IV (AID 607; active = well fitted activation curve with a large enough effect in the main read-out, with a control signal flat, not every such curve was filed as active; note: % of control where 0% means no effect); conditions: HEK293 ACTOne CNG channel cells, membrane potential fluorescence; series mostly up to 22.9 µM
Procedure, shortened: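 Live HEK293 cells with a modified cyclic nucleotide-gated (CNG) channel report intracellular cAMP via membrane-potential dye fluorescence (ex 535/em 590 nm). Endogenous PDE-IV was targeted. Compounds were tested at up to 22.9 uM final; RO 20-1724 100 uM served as control.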

[8] = molecular target: Guanine nucleotide-binding protein G(i) subunit alpha-1 (Homo sapiens) (UniProt P63096); experiment: qHTS Assay for Inhibitors of RGS12 GoLoco Motif Activity (Green Fluorophore) (AID 879; active = well fitted curve in the direction sought with a large enough effect; an effect the other way counts as inactive or inconclusive;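 note: 0% = labeled peptide with Gαi1 and full inhibition = labeled peptide alone without protein; negative values mean loss of peptide binding seen as reduced polarization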); conditions: Galphai1/FITC-RGS12 GoLoco peptide, fluorescence polarization; series mostly up to 57.1 µM
Procedure, shortened: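 Fluorescence polarization assay: 50 nM Gαi1 with 10 nM FITC-labeled RGS12 GoLoco peptide in 10 mM Tris pH 7.5, 150 mM NaCl, 0.1 mM GDP, 0.05% NP40, 10 min at room temperature with compound.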

[9] = molecular target: Cytochrome P450 3A4 (Homo sapiens) (UniProt P08684); experiment: qHTS Assay for Activators of Cytochrome P450 3A4 (AID 885; active = well fitted curve in the direction sought with a large enough effect; an effect the other way counts as inactive or inconclusive; note: nearly all actives have a fitted effect of over 65% in size); conditions: recombinant CYP3A4, Luciferin-PPXE luminescence, 60 min; series mostly up to 57.1 µM
Procedure, shortened: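 Quantitative HTS format: compounds preincubated with 20nM human CYP3A4 and Luciferin-PPXE substrate at KM, reaction started by NADPH regeneration, stopped after 60 min, luciferase luminescence read 20 min later.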

[10] = molecular target: Pyruvate kinase (Leishmania mexicana) (UniProt Q27686); experiment: qHTS Validation Assay for Inhibitors of Leishmania Mexicana Pyruvate Kinase (AID 945; active = well fitted curve in the direction sought with a large enough effect; an effect the other way counts as inactive or inconclusive;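 note: 0% = DMSO only neutral control wells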); conditions: purified L. mexicana pyruvate kinase, enzyme activity, E451W mutant enzyme; series mostly up to 57.5 µM
Procedure, shortened: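 Eight-point qHTS titrations; enzyme 0.2 nM LmPYK (E451W mutant); substrates 0.5 mM PEP, 0.1 mM ADP; 7 mM MgCl2; 1 h room temperature; PKLight luminescence normalized to neutral control.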

[11] = molecular target: Alpha-galactosidase A (Homo sapiens) (UniProt P06280); experiment: Counterscreen for Glucocerebrosidase Inhibitors: qHTS Assay for Human alpha-Galactosidase at pH 4.5 (AID 992; active = well fitted curve in the direction sought with a large enough effect; an effect the other way counts as inactive or inconclusive; note: 0% is about no effect); conditions: purified enzyme, fluorogenic substrate; series mostly up to 76.9 µM
Procedure, shortened: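 Read-out is 4-methylumbelliferone fluorescence (365 nm excitation, 440 nm emission) after a pH 10 NaOH/glycine stop. Reactions held 2 nM enzyme and 80 uM substrate at pH 4.5 for 20 min at room temperature.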

[12] = molecular target: alpha-glucosidase (Oryza sativa, rice) (UniProt Q653V4); experiment: Counterscreen for Glucocerebrosidase Inhibitors: qHTS Assay for Rice alpha-Glucosidase at pH 5.0 (AID 997; active = well fitted curve in the direction sought with a large enough effect; an effect the other way counts as inactive or inconclusive;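 note: 0% = full activity with enzyme and -100% = basal without enzyme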); conditions: rice alpha-glucosidase enzyme activity; series mostly up to 76.9 µM
Procedure, shortened: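 Rice alpha-glucosidase (4 nM final) with 400 uM 4-methylumbelliferyl-alpha-D-glucopyranoside in citrate buffer pH 5.0, 20 min at room temperature, stopped at pH 10; fluorescence 365/440 nm, compounds 0.7 nM–77 uM, AC50 from Hill fits.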

[13] = qHTS Assay for Lipid Storage Modulators (AID 1519; calls by dose curve); conditions: Drosophila S3 cells, BODIPY lipid droplet/cell ratio, laser cytometry, cells loaded with oleic acid; for activity change, negative = inhibition: at 25.7 µM (top of the series)
Procedure, shortened: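 Cells seeded at 5,000 per well were treated with compounds over a concentration series and loaded with oleic acid (400 uM, as added). Lipid droplet fluorescence (488 nm excitation, 500-530 nm channel) was read by laser-scanning cytometry and normalized to 20 uM Triacsin C.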

[14] = molecular target: Ubiquitin carboxyl-terminal hydrolase 1 (Homo sapiens) (UniProt O94782); experiment: Inhibitors of USP1/UAF1: Pilot qHTS (AID 504865; active = well fitted curve in the direction sought with a large enough effect; an effect the other way counts as inactive or inconclusive;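 note: rhodamine fluorescence freed from ubiquitin-rhodamine substrate followed over time; top concentration of the series differs between compounds; % is set by controls: 0 for no effect and ±100 for the full control effect; nearly all actives have a fitted effect of over 35% in size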); conditions: purified USP1/UAF1, Ub-rhodamine cleavage fluorescence; series mostly up to 54.9 µM
Procedure, shortened: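 USP1/UAF1 complex (1nM) preincubated with compound 15 min at room temperature, then Ub-Rho substrate (150nM final) added. Fluorescence read kinetically at 480/540 nm, 6 reads every 60 seconds. Buffer: 50mM HEPES pH 7.8, 0.5mM EDTA, 0.1 mg/ml BSA, 1mM TCEP, 0.01% Tween-20.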

[15] = NFAT Signaling Pathway (AID 444); conditions: Jurkat NFAT-bla M1, carbachol, beta-lactamase ratio, 5 h;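 note: carbachol stimulus at about its EC50 of 1 µM final; % is set by controls: 0 for no effect and ±100 for the full control effect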
Procedure, shortened: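 Read-out: CCF4 FRET ratio (460 nm/530 nm) after 1 h RT dye loading, used for %activity and AC50 from titration series. Cells: Jurkat NFAT-β-lactamase/M1 line, treated with compound plus 1 uM carbachol for 5 h, 37 °C.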

[16] = measured here: cell count channel max response
[17] = measured here: lipid channel max response
[18] = at 7.69 µM (top of the series) unless noted

Ubiquitin carboxyl-terminal hydrolase 1 (Homo sapiens), sequence (O94782 whole entry, looked up): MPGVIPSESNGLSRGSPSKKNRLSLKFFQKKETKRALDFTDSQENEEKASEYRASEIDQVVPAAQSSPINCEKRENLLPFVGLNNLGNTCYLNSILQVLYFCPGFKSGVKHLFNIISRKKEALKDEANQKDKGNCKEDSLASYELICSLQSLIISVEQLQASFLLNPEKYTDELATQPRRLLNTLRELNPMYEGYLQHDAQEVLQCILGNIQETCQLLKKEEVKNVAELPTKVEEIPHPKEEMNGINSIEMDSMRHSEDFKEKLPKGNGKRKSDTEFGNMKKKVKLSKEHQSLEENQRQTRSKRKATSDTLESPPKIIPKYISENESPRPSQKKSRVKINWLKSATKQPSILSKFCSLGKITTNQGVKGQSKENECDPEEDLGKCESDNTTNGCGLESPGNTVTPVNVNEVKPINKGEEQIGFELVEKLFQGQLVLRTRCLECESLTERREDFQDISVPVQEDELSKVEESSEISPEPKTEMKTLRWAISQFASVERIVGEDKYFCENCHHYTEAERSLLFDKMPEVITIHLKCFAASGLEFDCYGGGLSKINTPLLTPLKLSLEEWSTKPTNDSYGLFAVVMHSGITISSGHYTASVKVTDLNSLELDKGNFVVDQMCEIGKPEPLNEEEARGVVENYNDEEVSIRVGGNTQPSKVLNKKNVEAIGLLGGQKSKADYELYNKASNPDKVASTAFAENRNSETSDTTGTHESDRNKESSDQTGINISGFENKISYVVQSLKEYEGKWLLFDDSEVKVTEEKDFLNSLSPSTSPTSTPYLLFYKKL
3',5'-cyclic-AMP phosphodiesterase 4B (Homo sapiens), sequence (Q07343 whole entry, looked up): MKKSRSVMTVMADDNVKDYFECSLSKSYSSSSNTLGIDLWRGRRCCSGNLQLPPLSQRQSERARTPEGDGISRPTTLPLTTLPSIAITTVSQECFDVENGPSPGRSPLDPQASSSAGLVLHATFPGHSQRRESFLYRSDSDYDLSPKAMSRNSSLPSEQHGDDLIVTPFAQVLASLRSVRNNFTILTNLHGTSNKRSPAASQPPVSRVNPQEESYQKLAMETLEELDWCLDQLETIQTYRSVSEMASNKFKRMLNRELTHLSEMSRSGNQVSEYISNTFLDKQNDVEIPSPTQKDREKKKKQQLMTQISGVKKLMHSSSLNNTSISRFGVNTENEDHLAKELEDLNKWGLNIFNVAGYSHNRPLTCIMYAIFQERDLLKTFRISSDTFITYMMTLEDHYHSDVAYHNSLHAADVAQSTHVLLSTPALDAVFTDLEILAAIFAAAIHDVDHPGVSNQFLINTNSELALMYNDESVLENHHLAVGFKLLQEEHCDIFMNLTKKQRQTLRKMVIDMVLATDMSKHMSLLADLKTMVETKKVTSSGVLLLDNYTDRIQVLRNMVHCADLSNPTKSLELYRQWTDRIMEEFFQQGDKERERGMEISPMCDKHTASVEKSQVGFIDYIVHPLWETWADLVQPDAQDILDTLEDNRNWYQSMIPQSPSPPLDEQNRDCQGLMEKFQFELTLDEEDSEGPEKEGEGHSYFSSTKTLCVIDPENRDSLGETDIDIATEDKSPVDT
Alpha-galactosidase A (Homo sapiens), sequence (P06280 whole entry, looked up): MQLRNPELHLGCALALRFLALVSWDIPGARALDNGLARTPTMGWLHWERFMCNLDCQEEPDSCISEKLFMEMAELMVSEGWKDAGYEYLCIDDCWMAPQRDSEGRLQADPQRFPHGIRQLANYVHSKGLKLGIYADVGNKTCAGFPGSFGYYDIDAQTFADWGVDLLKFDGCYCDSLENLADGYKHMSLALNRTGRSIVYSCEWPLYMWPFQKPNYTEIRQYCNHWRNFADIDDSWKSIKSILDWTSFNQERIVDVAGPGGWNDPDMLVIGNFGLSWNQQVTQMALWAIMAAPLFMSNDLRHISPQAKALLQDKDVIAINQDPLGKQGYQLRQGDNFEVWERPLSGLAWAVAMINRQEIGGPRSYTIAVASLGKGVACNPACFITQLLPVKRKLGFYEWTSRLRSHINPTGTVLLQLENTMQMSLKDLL
Guanine nucleotide-binding protein G(i) subunit alpha-1 (Homo sapiens), sequence (P63096 whole entry, looked up): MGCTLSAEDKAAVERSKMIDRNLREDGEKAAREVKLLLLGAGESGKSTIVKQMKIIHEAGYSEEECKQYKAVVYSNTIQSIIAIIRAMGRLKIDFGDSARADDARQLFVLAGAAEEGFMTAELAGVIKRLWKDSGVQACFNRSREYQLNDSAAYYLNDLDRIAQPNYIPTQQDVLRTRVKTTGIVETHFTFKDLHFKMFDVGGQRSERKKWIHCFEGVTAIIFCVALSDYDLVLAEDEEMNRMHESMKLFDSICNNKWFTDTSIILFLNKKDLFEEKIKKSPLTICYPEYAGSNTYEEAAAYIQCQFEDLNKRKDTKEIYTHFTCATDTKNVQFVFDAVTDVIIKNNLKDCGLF
Pyruvate kinase (Leishmania mexicana), sequence (Q27686 2-499 E452W): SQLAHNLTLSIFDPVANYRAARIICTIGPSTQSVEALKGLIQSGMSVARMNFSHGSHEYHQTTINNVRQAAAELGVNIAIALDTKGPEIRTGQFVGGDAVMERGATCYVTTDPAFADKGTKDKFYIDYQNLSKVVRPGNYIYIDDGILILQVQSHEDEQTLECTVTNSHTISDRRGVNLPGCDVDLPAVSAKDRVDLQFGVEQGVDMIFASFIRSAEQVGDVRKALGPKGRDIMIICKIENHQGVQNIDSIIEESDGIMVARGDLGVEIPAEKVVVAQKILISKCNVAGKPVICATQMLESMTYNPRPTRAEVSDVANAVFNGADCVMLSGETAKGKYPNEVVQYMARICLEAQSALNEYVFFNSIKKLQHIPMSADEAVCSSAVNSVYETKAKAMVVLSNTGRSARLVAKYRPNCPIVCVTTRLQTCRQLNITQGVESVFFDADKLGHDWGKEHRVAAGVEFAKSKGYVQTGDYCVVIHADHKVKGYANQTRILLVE
Cytochrome P450 1A2 (Homo sapiens), sequence (P05177 whole entry, looked up): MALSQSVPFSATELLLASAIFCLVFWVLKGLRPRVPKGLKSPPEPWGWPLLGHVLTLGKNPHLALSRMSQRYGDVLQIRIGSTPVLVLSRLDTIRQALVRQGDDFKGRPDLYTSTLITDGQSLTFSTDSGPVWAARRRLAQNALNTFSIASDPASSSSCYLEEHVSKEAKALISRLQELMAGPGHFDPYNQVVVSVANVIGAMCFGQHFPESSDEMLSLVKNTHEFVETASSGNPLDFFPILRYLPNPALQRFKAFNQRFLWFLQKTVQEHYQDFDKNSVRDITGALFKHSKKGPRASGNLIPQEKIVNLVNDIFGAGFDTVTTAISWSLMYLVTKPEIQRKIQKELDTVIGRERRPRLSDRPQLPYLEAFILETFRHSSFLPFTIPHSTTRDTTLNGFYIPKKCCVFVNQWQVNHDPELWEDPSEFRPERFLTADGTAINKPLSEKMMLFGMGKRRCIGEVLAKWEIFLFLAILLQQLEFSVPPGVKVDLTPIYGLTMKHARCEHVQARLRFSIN
Glucocorticoid receptor (Homo sapiens), sequence (P04150 whole entry, looked up, the tested form may be a part): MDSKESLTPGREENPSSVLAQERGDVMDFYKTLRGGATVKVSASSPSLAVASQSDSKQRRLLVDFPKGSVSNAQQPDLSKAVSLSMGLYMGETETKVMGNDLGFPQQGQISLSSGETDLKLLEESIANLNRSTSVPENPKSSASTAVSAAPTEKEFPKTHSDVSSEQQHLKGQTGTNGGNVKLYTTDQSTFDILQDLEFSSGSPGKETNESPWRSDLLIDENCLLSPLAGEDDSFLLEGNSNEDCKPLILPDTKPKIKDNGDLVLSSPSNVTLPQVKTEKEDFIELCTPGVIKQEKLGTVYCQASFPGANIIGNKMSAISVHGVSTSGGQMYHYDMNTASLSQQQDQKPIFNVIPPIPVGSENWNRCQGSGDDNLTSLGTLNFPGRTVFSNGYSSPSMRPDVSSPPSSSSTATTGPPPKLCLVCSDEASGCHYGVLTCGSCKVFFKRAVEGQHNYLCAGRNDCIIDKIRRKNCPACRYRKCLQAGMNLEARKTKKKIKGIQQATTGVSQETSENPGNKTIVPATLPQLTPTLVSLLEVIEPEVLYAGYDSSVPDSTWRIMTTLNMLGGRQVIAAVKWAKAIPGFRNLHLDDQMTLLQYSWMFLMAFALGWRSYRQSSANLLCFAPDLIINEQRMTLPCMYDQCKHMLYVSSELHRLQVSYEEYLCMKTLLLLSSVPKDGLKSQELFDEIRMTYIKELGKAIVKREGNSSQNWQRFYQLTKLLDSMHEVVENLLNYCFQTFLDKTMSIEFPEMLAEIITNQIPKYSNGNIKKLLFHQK
Cytochrome P450 3A4 (Homo sapiens), sequence (P08684 whole entry, looked up): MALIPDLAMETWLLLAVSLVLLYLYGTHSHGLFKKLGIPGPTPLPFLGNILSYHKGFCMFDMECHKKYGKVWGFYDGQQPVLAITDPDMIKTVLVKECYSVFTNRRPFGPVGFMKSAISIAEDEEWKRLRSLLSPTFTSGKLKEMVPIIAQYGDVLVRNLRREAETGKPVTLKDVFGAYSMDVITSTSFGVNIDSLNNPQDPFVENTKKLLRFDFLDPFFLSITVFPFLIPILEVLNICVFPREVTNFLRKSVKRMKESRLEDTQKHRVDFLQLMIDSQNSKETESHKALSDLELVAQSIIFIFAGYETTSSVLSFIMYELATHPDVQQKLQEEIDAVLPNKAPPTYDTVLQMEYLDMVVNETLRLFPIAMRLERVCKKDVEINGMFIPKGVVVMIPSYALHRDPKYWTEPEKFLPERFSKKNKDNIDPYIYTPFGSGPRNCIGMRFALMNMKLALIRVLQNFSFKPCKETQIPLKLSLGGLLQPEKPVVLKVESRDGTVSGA

OCCN1CCN(CC/C=C2\c3ccccc3Sc3ccc(C(F)(F)F)cc32)CC1
active: Potency [2] 7.94 µM and 5.01 µM
inactive: activity change, negative = inhibition ([1]; at 17.2 µM (top of the series)) 16.2% | activity change, negative = inhibition ([1]; at 38 µM (top of the series)) 29.4% | activity, negative = inhibition ([3]; at 17.2 µM (top of the series)) 5.96% | activity, negative = inhibition ([3]; at 38 µM (top of the series)) -10.3% | Potency [4] > 46 µM and > 20.6 µM | Potency [5] > 46 µM and > 20.6 µM | Potency [6] | Potency [7] | Potency [8] | Potency [9] | outcome [10] | outcome [11] | outcome [12] | activity change, negative = inhibition [13] -3.77% | Potency [14]
-13.1%: max response [13, 16]
-14.8%: max response [13, 17]

CN1CCc2cccc3c2[C@@H]1Cc1ccc(O)c(O)c1-3
inactive: activity change, negative = inhibition ([1]; at 17.2 µM (top of the series)) -20.2% | activity change, negative = inhibition ([1]; at 38 µM (top of the series)) -26.6% | activity change, negative = inhibition ([15]; at 17.2 µM (top of the series)) -6.25% | activity change, negative = inhibition ([15]; at 38 µM (top of the series)) -15.4% | activity, negative = inhibition ([3]; at 17.2 µM (top of the series)) 1.07% | activity, negative = inhibition ([3]; at 38 µM (top of the series)) -10.2% | Potency [4] > 46 µM and > 20.6 µM | Potency [5] > 46 µM and > 20.6 µM | Potency [7] | Potency [8] | outcome [10] | outcome [11] | outcome [12] | activity change, negative = inhibition [13] 2.32% | Potency [14]
6.43%: max response [13, 17]
inactive and 15.8 µM (active): Potency [6]
2.96%: max response [13, 16]

C[C@@]12C[C@@H](O)[C@H]3[C@@H](CCC4=CC(=O)CC[C@]43C)[C@H]1CC[C@H]2C(=O)CO
inactive: activity change, negative = inhibition ([1]; at 17.2 µM (top of the series)) 4.07% | activity change, negative = inhibition ([1]; at 38 µM (top of the series)) -3.18% | activity change, negative = inhibition ([15]; at 17.2 µM (top of the series)) 0.118% | activity change, negative = inhibition ([15]; at 38 µM (top of the series)) -0.571% | activity, negative = inhibition ([3]; at 17.2 µM (top of the series)) -0.637% | activity, negative = inhibition ([3]; at 38 µM (top of the series)) -1.77% | Potency [7] | activity change, negative = inhibition [13] -3.75% | Potency [14]
-9.53%: max response [13, 17]
active: Potency [4] 74.2 nM and 8.8 nM | Potency [5] 179 nM
-3.56%: max response [13, 16]

CC(C)COC[C@H](CN(Cc1ccccc1)c1ccccc1)N1CCCC1
-16.9%: max response [13, 16]
inactive and 12.6 µM (active): Potency [2]
inactive: activity change, negative = inhibition [1, 18] 15.1% [at 38 µM] | activity change, negative = inhibition [15, 18] -5.29% [at 38 µM] | activity, negative = inhibition ([3]; at 17.2 µM (top of the series)) -1.52% | activity, negative = inhibition ([3]; at 38 µM (top of the series)) -10.2% | Potency [4] > 46 µM and > 20.6 µM | Potency [5] > 46 µM and > 20.6 µM | Potency [6] | Potency [7] | Potency [8] | Potency [9] | outcome [10] | outcome [11] | outcome [12] | activity change, negative = inhibition [13] -12.4% | Potency [14]
-26.5%: max response [13, 17]

C[C@@H](C[N+](C)(C)C)OC(N)=O
-0.356%: max response [13, 16]
inactive: activity change, negative = inhibition ([1]; at 17.2 µM (top of the series)) 2.54% | activity change, negative = inhibition ([1]; at 38 µM (top of the series)) 13.3% | Potency [2] | activity change, negative = inhibition ([15]; at 17.2 µM (top of the series)) 9.21% | activity change, negative = inhibition ([15]; at 38 µM (top of the series)) 17.1% | activity, negative = inhibition [3, 18] -3.42% [at 17.2 µM] | Potency [4] > 46 µM and > 20.6 µM | Potency [5] > 46 µM and > 20.6 µM | Potency [6] | Potency [7] | Potency [8] | outcome [10] | outcome [11] | outcome [12] | activity change, negative = inhibition [13] -1.39% | Potency [14]
-3.27%: max response [13, 17]
